High-throughput results deposited in PubChem BioAssay by several laboratories.
Efflux pump mplx – inhibitors of Candida efflux pumps in yeast, primary screen, S. cerevisiae, Nile Red, multiplex; 330,000 tested, 0.44% active; S. cerevisiae Candida pump triplex; inhibition, % at 10 µM; AID 485275, 2010;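 active = plate passing quality check with inhibition over a set limit, or well fluorescence over plate mean plus 4 SD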;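 note: Nile Red retained in pooled yeast measured as flow cytometry median fluorescence; 0% = buffer negative control and 100% = Enniatin B positive control; higher means more Nile Red kept so more efflux inhibition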
A1 inh – caspase 3/7 activation in MEF A1-2A-BIM cells, primary screen, A1 inhibitor project, cell-based, luminescence, HTS | AID 2462, 2010 | Caspase-Glo 3/7 luminescence, 3 h; percent of clofoctol response, vehicle zero | 330,000 tested, 0.066% active | caspase activation, % (test concentration not listed);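 active = over half of replicate activation scores above 10%, or exactly half above 10 with the replicate mean above 10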
SUMO Mot1 rescue – yeast Mot1-301 growth rescue at high temperature, primary screen, SUMOylation pathway inhibitor project, S. cerevisiae, ATP luminescence, 38.5C; 320,000 tested, 1% active; growth rescue, % at 18.8 µM; S. cerevisiae Mot1-301 growth rescue; percent above DMSO median, 100 means doubled;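 active = every valid replicate shows activation above 250% relative to neutral control wells; inactive = the rest, any valid replicate at or below 250%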;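 note: OY570 slx delta 5 strain wells were the positive control but not used for scaling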
ALR H2O2 inh – inhibitors of human ALR sulfhydryl oxidase, primary screen, biochemical, H2O2 detection, HRP-luminol luminescence, single point. 290,000 tested, 3.8% active. purified ALR, DTT oxidation. AID 485317, 2010. inhibition, % (test concentration not listed);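 active = mean replicate inhibition above about 79%, with every replicate also reaching it, limit read from the data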
AHR act – AHR activators, primary screen, cell-based, luminescence, luciferase reporter, human; Aryl hydrocarbon receptor (Homo sapiens), P35869; AHR-responsive luciferase reporter cells; activation, % at 5 µM; 320,000 tested, 2.5% active; AID 2796, 2010; in the data active = activation above about 47%;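 note: 0% = vehicle wells and 100% = reference agonist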
VLA-4 inh – inhibition in human VLA-4 binding assay, primary screen, VLA-4 allosteric modulator project, MLPCN library, flow cytometry, VLA-4 expressing cells | ligand binding flow cytometry | inhibition, % (about 7 µM as worked out from the volumes in the protocol) | 330,000 tested, 0.2% active; in the data active = inhibition above about 50%
Numbers without * were called inactive; . = no result shown. Hits are enriched below; roughly 7.2% of the tested compounds scored in any of these assays.

SMILES	Efflux pump mplx	A1 inh	SUMO Mot1 rescue	ALR H2O2 inh	AHR act	VLA-4 inh
CC(=O)c1ccc(NC(=S)NNC(=O)c2ccccc2[N+](=O)[O-])cc1	0.0	1.3	-3.3	93.4*	-2.1	5.0
CC(=O)Nc1ccc(NC(=O)COC(=O)c2c(C)nn(-c3ccccc3)c2C)cc1	0.1	0.2	-12.2	93.6*	-0.1	28.9
COCCNC(=S)Nc1ccc2nc(N3CCOCC3)cc(C)c2c1	-0.1	0.7	-21.7	84.9*	5.4	10.4
CC(C)OCCCNS(=O)(=O)c1ccc2c(c1)oc(=O)n2C	0.3	-0.2	2.6	99.0*	-0.4	-0.6
Cc1ccc(C(=O)N(c2ccccn2)C(C)c2ccco2)cc1C (stereo not given)	0.0	-7.6	.	97.1*	-3.4	44.8
CC1CCc2c(nc3ncnn3c2N2CCN(c3ccccc3)CC2)C1 (stereo not given)	0.0	0.2	-3.5	98.7*	-13.4	-1.1
Nc1ccc2c(c1)COc1ccccc1O2	0.2	0.8	-4.7	99.1*	7.9	.
CCOC(=O)c1cc(NC(=O)CSCCO)ccc1Cl	0.0	-0.6	2.9	98.9*	5.2	-8.2
CN1CCN(C(=O)c2ccc(CS(=O)(=O)c3c(Cl)cccc3Cl)o2)CC1	0.2	0.2	-13.9	-52.8	-0.4	10.0
COc1cccc(NC(=O)c2c([N+](=O)[O-])cnn2C)c1	-0.1	-0.3	-16.4	95.7*	4.7	6.0
Cc1cccc([N+](=O)[O-])c1NC(=O)COC(=O)c1nc2nccc(C)n2n1	0.0	0.3	-4.1	.	-1.2	-21.9
CN(C)S(=O)(=O)c1cccc(C(=O)OCC(=O)Nc2ccccc2OC(F)F)c1	0.1	-0.2	-26.9	-4.2	-1.9	8.4
CC(=O)Nc1ccc(S(=O)(=O)NNC(=O)COc2cccc(C)c2)cc1	0.1	0.6	615.9	72.3	22.9	9.5
O=C(CSc1ccncc1)Nc1ccc(S(=O)(=O)Nc2nccs2)cc1	-0.3	0.4	19.6	99.2*	-0.3	11.8
Nc1nc(NCCCN2CCOCC2)nc(NCc2ccccc2)c1[N+](=O)[O-]	-0.1	0.1	-6.6	1.2	0.8	19.3
O=C(CC(Nc1ccc(F)cc1)c1ccccc1)c1ccccc1 (stereo not given)	0.1	0.0	-17.4	3.5	-4.1	7.6
Cc1cccc(N2CCN(c3ccc(N4C(=O)CCCC4=O)cc3[N+](=O)[O-])CC2C)c1 (stereo not given)	0.4	1.5	415.3*	40.8	70.0*	15.3
COc1cccc2c3c(c(=O)[nH]c12)CCC(C)(C)O3	0.1	0.2	6.7	97.6*	4.7	-3.6
c1ccc2c(-c3cn4ccccc4n3)c[nH]c2c1	0.1	0.1	-3.4	54.9	53.8*	-84.6
CS(=O)(=O)N(CC(=O)NCCSCc1cccc(Cl)c1)c1ccccc1F	0.1	-0.1	7.4	-11.5	4.2	2.8
CC(C)(C)OC(=O)N1CCC2(CC1)Oc1ccc(F)cc1C(=O)C21CC(c2ccc(Cl)cc2)=NO1 (stereo not given)	0.2	-0.1	-24.6	-5.1	-5.5	2.4
COc1ccc(C2c3[nH]c4ccccc4c3C[C@H]3C(=O)N(c4ccccc4C(=O)N4CCC[C@@H]4C(=O)O)C(=O)N23)cc1 (stereo not given in full)	0.1	-0.2	101.8	.	8.9	-10.7
COc1cc(/C=N/N2CCN(c3ccccc3)CC2)cc(OC)c1OC(C)=O	0.0	0.3	-1.4	97.4*	-6.2	-1.5
O=C(O)CC1c2ccccc2CCN1S(=O)(=O)c1ccccc1 (stereo not given)	-0.1	-0.7	9.7	-2.5	-0.8	13.9
COc1cc(/C=N/NC(=O)c2ccc(COc3ccccc3Cl)o2)cc(Br)c1O	-0.1	-0.2	-4.0	.	40.3	14.0
SMILES	Efflux pump mplx	A1 inh	SUMO Mot1 rescue	ALR H2O2 inh	AHR act	VLA-4 inh
COC(=O)c1c(NS(=O)(=O)Cc2ccccc2)sc2c1CCCC2	0.0	-1.4	19.9	91.5*	-0.3	-9.9
C=CCn1c(SCc2csc(-c3ccc(Cl)cc3)n2)nnc1-c1ccccc1OC	0.0	-0.2	-15.2	81.5*	21.4	23.9
O=C(c1ccccc1-c1nc(-c2ccc(Cl)cc2)no1)N1CCCC1	0.0	-0.2	120.6	-11.6	53.3*	3.4
CCN(CC)C(=O)Cn1cc(C(=O)C(=O)N2CCN(C)CC2)c2ccccc21	0.4	0.9	-6.1	-15.2	5.9	0.1
O=C(O)CSc1c2c(nc3cc(C(=O)Nc4cccc(C(F)(F)F)c4)ccc13)CCC2	0.0	1.5	50.1	95.8*	-1.6	-2.2
CN1c2ccccc2N(C)C1(C)c1cccc2ccccc12	-0.4	-0.2	6.5	13.2	2.0	-43.8
CCCCCN=Cc1c(C)[nH]n(-c2nc3ccccc3s2)c1=O	0.0	1.1	-20.4	.	-2.2	3.6
Cc1cc(C(=O)CSc2nc3ccc(Cl)cc3[nH]2)c(C)n1C	-0.2	0.2	-22.0	-1.5	78.5*	1.5
Cn1c(=O)c2c(nc(CN3CCN(c4ccccc4)CC3)n2Cc2c(F)cccc2Cl)n(C)c1=O	0.3	0.0	-25.7	97.3*	2.7	9.6
CCCCCC(=O)Nc1nc(C)c(-c2csc(Nc3ccccc3OCC)n2)s1	.	-1.4	27.8	1.3	67.1*	.
S=C(NCCc1ccccc1)Nc1c(Cl)cccc1Cl	0.0	0.7	17.9	2.1	2.3	-7.0
O=C(CNC(=O)c1ccccc1)OCC(=O)c1ccc(Cl)s1	0.2	0.2	5.7	-0.2	-0.2	6.1
Cc1cc(Cl)ccc1Nc1ncccc1C(N)=O	0.0	-0.6	-5.6	-0.4	38.6	-2.3
CCn1c(NCc2ccc(N(C)C)cc2)nc2ccccc21	0.0	0.3	149.9	49.9	24.1	-0.6
O=C(CSc1cn(CC(=O)N2CCCCCC2)c2ccccc12)NCC1CCCO1 (stereo not given)	-0.1	-0.1	-13.6	51.7	-0.3	9.6
CCOc1ccc(CC2S/C(=N/N=C/c3ccco3)NC2=O)cc1 (stereo not given)	0.0	-0.2	191.0	-8.9	1.8	-5.7
CC(O/N=C/c1ccc(OC(F)F)cc1)C(=O)Nc1cccc(S(=O)(=O)N2CCOCC2)c1 (stereo not given)	0.0	-1.3	2.5	5.7	3.6	-19.1
C=CCN(c1ccccc1)S(=O)(=O)c1cc2c(cc1C)NC(=O)CO2	-0.1	-0.4	-12.7	-3.2	1.0	-1.0
CC(C)CCNc1nc2c(c(=O)n(Cc3cccc(F)c3)c(=O)n2C)n1C	0.0	0.5	-20.9	.	1.1	0.0
O=C(Nc1ccc2c(c1)OCCO2)c1ccccc1F	0.0	-7.2	-18.8	-8.9	-0.6	-6.0
